High-throughput results: PubChem BioAssay, several laboratories
In the library only some 32% were active in any assay of this set; here they are far more common.
PostGolgi ctrl – growth inhibition of yeast control strain, primary screen, counter-screen for post-Golgi transport modulator project; efflux-deficient yeast background strain, growth absorbance A615, 16 h; inhibition, % at 10 µM; hit rate 5% among 98,000; AID 738, 2007
CYP2C9 inhib – blockers of cytochrome P450 2C9 activity – biochemical, luminescence, ADME assay, primary screen; inhibition, % at 5 µM; CYP2C9 Supersomes, luciferin-H conversion; P11712; hit rate 20% among 96,000;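 active means blocking of liver enzyme CYP2C9 beyond about 50% at 5 µM, limit read from the data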
CYP2C19 activ – human CYP2C19 activators, primary screen, biochemical, luminescence | Cytochrome P450 2C19 (Homo sapiens), P33261 | activation factor at 5 µM | 96,000 tested, under 10 active | recombinant CYP2C19, luciferin-H EGE luminescence; hits give high values; 0 = fully inhibited enzyme, 1 = untreated enzyme;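 active means activation factor of at least 2 at 5 µM in the primary screen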;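 further: 0 = wells with 2.5 mM tranylcypromine and 1 = vehicle-only wells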
Target sequence (P33261 whole entry, looked up): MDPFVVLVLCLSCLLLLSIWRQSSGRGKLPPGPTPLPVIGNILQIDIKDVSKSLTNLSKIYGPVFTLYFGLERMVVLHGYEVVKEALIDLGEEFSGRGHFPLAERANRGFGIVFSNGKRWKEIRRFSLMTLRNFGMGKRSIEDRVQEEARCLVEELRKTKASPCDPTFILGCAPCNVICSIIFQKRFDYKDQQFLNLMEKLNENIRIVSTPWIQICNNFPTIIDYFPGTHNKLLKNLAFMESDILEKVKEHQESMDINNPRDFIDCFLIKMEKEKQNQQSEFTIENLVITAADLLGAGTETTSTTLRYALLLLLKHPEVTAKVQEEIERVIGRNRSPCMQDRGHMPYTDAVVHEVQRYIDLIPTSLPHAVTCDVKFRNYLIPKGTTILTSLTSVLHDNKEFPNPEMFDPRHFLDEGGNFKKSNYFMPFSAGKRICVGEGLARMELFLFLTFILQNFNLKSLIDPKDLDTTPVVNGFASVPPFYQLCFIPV
CYP2C19 inhib – blockers of cytochrome P450 2C19 activity – biochemical, luminescence, ADME assay, primary screen; CYP2C19 Supersomes, luciferin-H EGE luminescence, 30 min; AID 778, 2007; inhibition, % at 5 µM; hit rate 21% among 96,000;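 active means CYP2C19 inhibition above a set limit at 5 µM in the primary screen, cut at about 50% in these data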;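 further: plate controls were negative control wells for no effect and 2.5 mM tranylcypromine positive control for full effect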
PostGolgi yeast – phenotypic screen on post-Golgi transport, primary screen | post-Golgi transport phenotypic cell assay | hit rate 0.9% among 98,000 | inhibition, % at 10 µM;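 further: yeast cells grown in 1536-well plates; yeast grown about 18 h at 30C before absorbance read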
CYP2C9 activ – human CYP2C9 activators, primary screen, biochemical, luminescence; Cytochrome P450 2C9 (Homo sapiens), P11712; activation factor at 5 µM; hit rate 1.4% among 96,000; recombinant CYP2C9, luciferin-H conversion; hits give high values; factor 1 = untreated enzyme, 0 = blocked;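 active means activation factor of 2 or more for CYP2C9 at a 5 µM dose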;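 further: 0 = sulfaphenazole-blocked wells and 1 = vehicle-only wells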
An asterisk follows results filed as active; . = no result shown. Unless noted, no stated cut-off is given here; in the data, active means inhibition above about 30%; inactive means the rest.

SMILES	PostGolgi ctrl	CYP2C9 inhib	CYP2C19 activ	CYP2C19 inhib	PostGolgi yeast	CYP2C9 activ
O=C(C1CCCO1)N1CCN(Cc2c(O)ccc3ccccc23)CC1 (configuration not stated)	-4.9	0.9	0.6	39.2	0.3	1
c1ccc(Cn2nnnc2C(c2ccccc2)N2CCN(c3nc4ccccc4s3)CC2)cc1 (configuration not stated)	1.0	64.7*	0.4	57.8*	-0.6	0.4
CCCCN(CCCC)S(=O)(=O)c1ccc(SCC(=O)OCC)c([N+](=O)[O-])c1	8.9	66.9*	0.7	32.0	-5.4	0.3
CCOC(=O)CSc1nnc(Cn2c(=O)sc3ccccc32)n1-c1ccccc1C	13.5	.	.	.	4.7	.
CC(C)(C)NC(=O)CN(C(=O)CS(=O)CC(=O)Nc1ccc(F)cc1)c1ccc(F)c(Cl)c1 (configuration not stated)	-1.6	88.6*	0.6	35.8	-1.8	0.1
COC(=O)Nc1snnc1C	7.4	15.7	0.9	8.6	-0.3	0.8
CC(C)(C)c1ccc(C(=O)N2CCC(C(=O)NCC3CCCO3)CC2)cc1 (configuration not stated)	-1.0	11.1	1	4.9	2.0	0.9
O=C(COC(=O)c1ccc(S(=O)(=O)N2CCCC2)cc1)NCc1ccccc1	-3.8	55.5*	0.6	42.4	25.4	0.4
O=C(NCC(=O)N(c1cccnc1)C(C(=O)NC1CCCCC1)c1cccnc1)c1ccco1 (configuration not stated)	4.2	0.4	1	-3.5	15.5	1
COc1ccc(NC(=O)C(c2ccccc2)N(C)C(=O)CNC(C)=O)cc1 (configuration not stated)	1.7	-5.0	1.1	-7.2	-2.3	1.1
Cc1ccc(C(C)C)c(OCCNC(=O)c2cncc(Br)c2)c1	15.4	63.1*	0.3	71.8*	3.2	0.4
O=C(CCC(=O)c1cccs1)OCC(=O)c1ccc(Cl)s1	14.0	24.9	0.6	44.4	2.4	0.8
CCN(CC)C(=O)CN(c1cccc(C(F)(F)F)c1)S(C)(=O)=O	-4.0	15.7	0.5	47.3	3.0	0.8
COc1ccc(C(c2nnnn2Cc2cccs2)N2CCN(c3ccccc3F)CC2)cc1OC (configuration not stated)	3.6	22.6	0.7	27.9	-4.4	0.8
CCCCC(c1nnnn1Cc1ccco1)N1CCN(c2nc3ccccc3s2)CC1 (configuration not stated)	45.6*	91.4*	0.1	94.6*	93.6*	0.1
COc1ccccc1NS(=O)(=O)c1ccc(C(=O)OCC(=O)NCc2ccco2)cc1	-1.7	84.7*	0.2	83.6*	12.8	0.2
Cc1c(Br)c([N+](=O)[O-])nn1C(C)C(=O)NCc1cccnc1 (configuration not stated)	2.9	56.8*	0.2	76.2*	-7.1	0.4
N#Cc1cc(-c2ccccc2)nn1-c1ccccc1	11.0	36.0	1	2.9	-8.5	0.6
O=C(N/N=C/c1cccc(F)c1)c1csc2c1CCCC2	50.1*	-48.2	0.9	13.5	-8.0	1.5
COc1ccc(-n2c(O)cnc2Nc2nc(C)cc(C)n2)cc1OC	31.8*	2.4	1	1.9	-11.6	1
Cc1cc(OC(=O)c2ccc(S(=O)(=O)N(C)C)cc2)cc(=O)o1	-2.2	-3.5	1	4.4	-1.9	1
COC1(OC)N=C(N)C2(C#N)C(c3ccc(F)cc3)C12C#N (configuration not stated)	8.8	9.8	0.5	51.7*	4.3	0.9
Cc1ccccc1C(NC(N)=O)c1ccccc1 (configuration not stated)	8.9	28.8	0.1	94.9*	-0.7	0.7
CCOc1ccccc1NC(=O)CC1Nc2cc(C)c(C)cc2NC1=O (configuration not stated)	29.4	42.2	0.8	16.7	-12.4	0.6
CCCCN(CCCC)C(=O)/C=C/c1cccc([N+](=O)[O-])c1	9.4	60.1*	0.3	72.4*	-4.6	0.4
SMILES	PostGolgi ctrl	CYP2C9 inhib	CYP2C19 activ	CYP2C19 inhib	PostGolgi yeast	CYP2C9 activ
COc1ccccc1CNS(=O)(=O)c1cc(C)ccc1OC	10.4	-61.1	0.1	90.0*	5.6	1.6
COc1ccc(NC(=O)CC2C(=O)N(c3cccc(OC)c3)C(=O)N2CCC(C)C)cc1 (configuration not stated)	4.5	62.4*	0.3	65.5*	6.4	0.4
COc1ccc(OC(C)C(=O)NCc2cccnc2)cc1 (configuration not stated)	-2.7	34.6	0.6	37.4	8.6	0.7
COc1ccc(N2C(=O)CCC2(C#N)c2ccc(OC)cc2)cc1 (configuration not stated)	-2.4	23.2	0.3	65.7*	-5.2	0.8
O=C(Cn1c(-c2ccco2)nc2ccccc21)N1CCCCC1	6.8	-8.2	1.1	-7.6	-10.6	1.1
C/C(=N\NC(=O)C1CCCN(S(=O)(=O)c2ccccc2)C1)c1ccncc1 (configuration not stated)	0.3	68.6*	0.5	48.8	-35.4	0.3
CCc1ccc(NC(=O)CCn2c(=O)oc3ccccc32)cc1	7.3	57.6*	0.8	23.5	2.7	0.4
N#CC1=C(N)SC(N)=C(C#N)C1CCc1ccccc1	7.0	92.1*	0.1	85.1*	-5.7	0.1
CC(C)(C)C1CCC(=NNc2ncc(C(F)(F)F)cc2Cl)CC1 (configuration not stated)	5.5	19.1	0.6	40.4	-0.8	0.8
COCC(=O)NC(C)c1nc2ccccc2[nH]1 (configuration not stated)	-3.3	-18.0	1.1	-9.5	14.8	1.2
O=S(=O)(NCc1ccc(F)cc1)c1cccc(S(=O)(=O)N2CCOCC2)c1	-11.1	47.3	0.5	49.0	-0.5	0.5
O=C1CC(c2ccccc2)CN1Cc1ccccc1 (configuration not stated)	4.3	18.7	0.1	92.9*	-3.2	0.8
Cc1cc(C)nc(-n2nc(C)cc2NC(=O)CN2CCC(C)CC2)n1	8.8	30.7	1	3.4	0.3	0.7
O=C(Nc1ccc(Oc2ccccc2)cc1)C1CCCO1 (configuration not stated)	0.0	15.1	0.4	58.4*	14.7	0.8
Cc1ccc(S(=O)(=O)NCC(c2cccnc2)N(C)C)cc1 (configuration not stated)	-5.7	7.0	0.4	60.8*	-3.3	0.9
CCCCOC1(c2ccccc2)OC(=O)c2ccccc21 (configuration not stated)	10.0	61.2*	0.4	55.0*	-1.8	0.4
O=C(COC(=O)CCC(=O)c1cccs1)Nc1cc(S(=O)(=O)N2CCOCC2)ccc1Cl	3.9	79.8*	0.5	45.9	-4.1	0.2
CCOC(=O)N1CCN(C(=O)c2ccc3c(=O)n(Cc4ccccc4)c(=S)[nH]c3c2)CC1	9.8	29.4	0.6	35.5	-8.4	0.7
CCC(CC)NC(=O)c1cc2c(C)nn(Cc3ccccc3Cl)c2s1	38.1*	70.7*	0.6	39.4	0.3	0.3
COc1ccccc1C(=O)O/N=C1/CCCc2c1ccc(OC)c2[N+](=O)[O-]	2.2	50.6*	0.1	85.4*	0.2	0.5
NC(=O)C1(N2CCCCC2)CCN(C2CC(=O)N(Cc3cccs3)C2=O)CC1 (configuration not stated)	11.9	-23.6	1	-1.7	-3.3	1.2
